In PubChem BioAssay (Tox21) one finds Potency and outcome data, which are given here for 15 compounds.

Where “and” joins values, the source holds several entries; their conditions need not be identical. Equal values may be shown once. Records with an inconclusive call do not appear. Some structures have more than one record in an assay (separate samples or runs), and their calls can disagree. Calls of active or inactive are those of the source. Unless noted, calls come from the whole dose curve; as a rule, active = well fitted curve in the direction sought with a large enough effect in the repeat runs; inconclusive = weak or mixed curves; inactive = no such curve, though single readings can be large; an effect the other way counts as inactive or inconclusive.

Test [1] is described as follows: qHTS assay for small molecule agonists of the p53 signaling pathway (AID 651631; calls by dose curve; note: nearly all actives have a fitted effect of over 15% in size; note: potency is the fitted concentration of half-maximal effect). The essentials: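 Beta-lactamase reporter activity under p53 response elements was quantified in HCT-116 cells by FRET fluorescence, following 16 h incubation with test compounds at 37 °C and 2 h substrate development at room temperature.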
Background: In qHTS, concentration-response curves come from the screen itself.

Test [2] in a line: qHTS assay for small molecules that induce genotoxicity in human embryonic kidney cells expressing luciferase-tagged ATAD5 (AID 651632). Note: nearly all actives have a fitted effect of over 15% in size. The essentials: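 Test compounds were delivered by pin tool onto HEK293T reporter cells (2,000/well) expressing ATAD5 fused to luciferase. After 16 hr at 37C, 5% CO2, Amplite was added for 30 min at room temperature and luminescence was measured.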

The nature of test [3]: qHTS assay for small molecules that induce genotoxicity in human embryonic kidney cells expressing luciferase-tagged ATAD5 - cell viability (AID 651634; calls by dose curve; note: nearly all actives have a fitted effect of over 25% in size). In a few lines:
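Quantitative high-throughput format. HEK293T cells expressing ATAD5 fused to luciferase were plated at 2,000 cells/well and treated 15.5 hr with compound versus DMSO. Viability was determined by fluorescent live-cell protease substrate, 30 min at 37C.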

Test [4] is described as follows: qHTS assay for small molecule disruptors of the mitochondrial membrane potential (AID 720635). Note: potency is the fitted concentration of half-maximal effect. The essentials: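 HepG2 cells exposed to compound 1 hr at 37C, then Mito-MPS dye 30 min. Ratio read of aggregate (540/590 nm) versus monomer (490/535 nm) fluorescence.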
Test [5] in a line: qHTS assay to test for compound auto fluorescence at 590 nm (red) in HepG2 cells (AID 720674). The essentials:
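Fluorescence at 590 nm emission following 540 nm excitation was recorded from HepG2 wells one hour after compound transfer, with DMSO-only wells as vehicle and Rose Bengal sodium equivalency as the scale.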

The nature of test [6]: qHTS assay to test for compound auto fluorescence at 535 nm (green) in HepG2 cells (AID 720675).
Test [7] can be described thus: qHTS assay to test for compound auto fluorescence at 460 nm (blue) in HEK293 cells (AID 720678). The essentials:
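HEK293, 2,000 cells/well, 10% dialyzed FBS; attach 4-5 hr 37C; pin compound or DMSO; o/n 37C/5% CO2; fluorescence 405/460 nm; triamterene-equivalent units.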

Test [8] can be described thus: qHTS assay to test for compound auto fluorescence at 590 nm (red) in HEK293 cells (AID 720679). The essentials:
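Intensity at 540nm excitation and 590nm emission is reported as Rose Bengal sodium-equivalent autofluorescence. Measurements followed overnight exposure (37C, 5% CO2) of HEK293 cells, 2,000 per well, to 23 nL compound.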

Test [9] in a line: qHTS assay to test for compound auto fluorescence at 535 nm (green) in HEK293 cells (AID 720680).
The nature of test [10]: qHTS assay to test for compound auto fluorescence at 460 nm (blue) in HEK293 cell free culture (AID 720681). In a few lines: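 Compounds were added to cell-free DMEM with 10% FBS and fluorescence read directly. The blue channel used 405 nm excitation and 460 nm emission, with triamterene as the reference fluorophore.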
Test [11] in a line: qHTS assay to test for compound auto fluorescence at 535 nm (green) in HEK293 cell free culture (AID 720682). In a few lines: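 Each library compound, or DMSO control, is added by pintool to medium alone, comprising DMEM and 10% FBS. Emission at 535 nm following 485 nm excitation is quantified against fluorescein.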
Test [12] can be described thus: qHTS assay to test for compound auto fluorescence at 590 nm (red) in HEK293 cell free culture (AID 720683). In a few lines:
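Cell-free wells of DMEM with 10% FBS received compound, and intrinsic fluorescence was read at excitation/emission 540/590 nm. Values expressed as equivalence to Rose Bengal sodium.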

The nature of test [13]: qHTS assay to test for compound auto fluorescence at 590 nm (red) in HepG2 cell free culture (AID 720684). The essentials: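 Rose Bengal sodium served as the reference for red signal. Test compounds were dispensed into serum-containing MEM (10% FBS) without cells, and plates were read at 540/590 nm.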
Test [14] is described as follows: qHTS assay to test for compound auto fluorescence at 460 nm (blue) in HepG2 cell free culture (AID 720685). In a few lines: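 Cell-free plates of MEM plus 10% FBS received 23 nL compound or DMSO vehicle; blue-channel (405/460 nm) intensity scored against triamterene as reference fluorophore.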
The nature of test [15]: qHTS assay to test for compound auto fluorescence at 535 nm (green) in HepG2 cell free culture (AID 720686).
Test [16] in a line: qHTS assay to test for compound auto fluorescence at 460 nm (blue) in HepG2 cells (AID 720687). In a few lines: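 HepG2 cells in MEM with 10% FBS, attached overnight at 37 C, were exposed to compound or DMSO for 1 hr at 37 C, 5% CO2. Blue fluorescence was read at 405/460 nm, with triamterene as reference fluorophore.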
Test [17] deals with Glucocorticoid receptor (Homo sapiens) (UniProt P04150). Put plainly: qHTS assay to identify small molecule agonists of the glucocorticoid receptor (GR) signaling pathway (AID 720691; active = well fitted activation curve with a large enough effect in the signal ratio in the repeat runs, not every such curve was filed as active; the % refers to the signal ratio). The essentials: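 A HeLa cervical cancer line expressing GR and a glucocorticoid response element-driven beta-lactamase gene is treated with compounds for 18 h; LiveBLAzer B/G FRET substrate is then applied and fluorescence read.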
Chain of Glucocorticoid receptor (Homo sapiens) (P04150 whole entry, looked up): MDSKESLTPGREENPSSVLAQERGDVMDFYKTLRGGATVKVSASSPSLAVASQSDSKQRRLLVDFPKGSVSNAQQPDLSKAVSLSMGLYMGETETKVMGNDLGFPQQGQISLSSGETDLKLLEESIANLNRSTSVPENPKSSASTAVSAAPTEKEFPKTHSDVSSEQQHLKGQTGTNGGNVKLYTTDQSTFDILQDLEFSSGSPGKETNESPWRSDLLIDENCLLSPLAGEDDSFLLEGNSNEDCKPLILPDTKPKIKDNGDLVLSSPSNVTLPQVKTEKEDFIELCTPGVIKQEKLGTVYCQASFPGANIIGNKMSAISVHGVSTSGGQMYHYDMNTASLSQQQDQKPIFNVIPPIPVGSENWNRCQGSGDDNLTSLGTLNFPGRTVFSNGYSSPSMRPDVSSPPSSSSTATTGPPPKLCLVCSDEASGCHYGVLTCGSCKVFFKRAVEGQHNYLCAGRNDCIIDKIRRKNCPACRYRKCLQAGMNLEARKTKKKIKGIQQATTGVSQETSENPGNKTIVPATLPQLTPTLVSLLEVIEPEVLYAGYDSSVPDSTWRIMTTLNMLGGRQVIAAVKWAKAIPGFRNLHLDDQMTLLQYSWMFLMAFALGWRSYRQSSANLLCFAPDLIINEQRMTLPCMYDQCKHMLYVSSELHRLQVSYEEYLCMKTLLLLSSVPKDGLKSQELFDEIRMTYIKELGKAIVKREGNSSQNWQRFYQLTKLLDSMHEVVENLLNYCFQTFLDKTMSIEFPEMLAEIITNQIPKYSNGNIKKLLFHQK

Test [18] shares this target. The experiment in a line: qHTS assay to identify small molecule antagonists of the glucocorticoid receptor (GR) signaling pathway (AID 720692; active = well fitted inhibition curve with a large enough effect in the signal ratio in the repeat runs, not every such curve was filed as active; the % refers to the signal ratio). In a few lines: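 GRE-bla HeLa line, dex-stimulated (5 nM final). Compound exposure 18 h, 37 C. Beta-lactamase FRET read after 2 h RT substrate.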
A short description of test [19]: qHTS assay for small molecule disruptors of the mitochondrial membrane potential - cell viability (AID 720634; calls by dose curve; note: nearly all actives have a fitted effect of over 20% in size; note: potency is the fitted concentration of half-maximal effect). In a few lines:
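Same-well counter-screen: following the MMP dye addition, CellTiter-Glo was added to 1 hr compound-treated HepG2 cells and luminescence read after 30 min at room temperature.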

Test [20] can be described thus: qHTS assay for small molecule agonists of the p53 signaling pathway - cell viability (AID 651633; calls by dose curve;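 note: p53RE-bla HCT reporter cells with a stable beta-lactamase p53 reporter; series mostly up to about 83 µM; nearly all actives have a fitted effect of over 30% in size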). In a few lines: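 p53RE-bla cells were treated with compound for 16 hours at 37 C. Cytotoxicity was then measured as CellTiter-Glo luminescence after 30 min at room temperature.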

Turning to `Nc1c(Cl)c(F)nc(OCC(=O)O)c1Cl`, the Potency entry in test [1], in [3], in test [4], in test [17] and in test [18] was “inactive” in each case. Also, the call in [2], in test [5], in [6], in test [7], in [8] and in [9] was inactive. Further, the outcome in test [10], in test [11], in test [12], in test [13], in test [14] and in test [15] was inactive. Moreover, the compound was called inactive in test [16].
As to `CCC(=O)OC1(c2ccccc2)CCN(C)CC1`, the Potency result in [1], in [3], in [4], in [17] and in test [18] was “inactive” throughout. The compound was classed as inactive in [2], in test [5], in test [6], in test [7], in test [8] and in test [9]. Also, the outcome in test [10], in [11], in test [12], in test [13], in test [14] and in test [15] was inactive. In addition, the result in [16] was inactive.
For the compound `CC[C@H](N)c1ccccc1`, the Potency entry in [1], in test [3], in [19], in test [17] and in test [18] was “inactive” each time. The compound was called inactive in [2], in [5], in test [7], in [8], in [9] and in test [10]. Moreover, the compound was classed as inactive in test [11], in test [12], in test [13], in test [14], in test [15] and in [16].
Regarding `CCOP(=S)(OCC)Oc1ccc(Cl)cc1Cl`, the Potency entry in [1], in test [3], in [17] and in test [18] was “inactive” in each case. The compound was called inactive in [2], in test [5], in test [7], in test [8], in [10] and in test [11]. Also, the compound was classed as inactive in test [12], in test [13], in test [14], in test [15] and in test [16].
Regarding `CCOC(=O)c1ncn2c1CN(C)C(=O)c1c(I)cccc1-2`, the Potency entry in [1], in test [19] and in test [17] was “inactive” each time. The call in test [2], in [5], in test [6], in test [7], in test [8] and in test [10] was inactive. Besides, the outcome in test [11], in [12], in test [13], in test [14], in [15] and in test [16] was inactive.
As to `Oc1ccc2c3c1O[C@H]1[C@@H](O)C=C[C@H]4[C@@H](C2)NCC[C@@]341`, the Potency entry in test [1] and in test [3] was “inactive” throughout. Besides, the compound was called inactive in test [2], in test [5], in test [6], in [7], in test [8] and in test [10]. Moreover, the result in test [11], in test [12], in [13], in test [14], in test [15] and in test [16] was inactive.
On to `CC(C)N(Cc1ccccc1)C(=O)C(C)(C)C`, for which the Potency entry in [1] and in [3] was “inactive” in each case. Also, the outcome in [2], in test [5], in test [6], in test [7], in test [8] and in [9] was inactive. Further, the outcome in test [10], in [11], in [12], in test [13], in test [14] and in test [15] was inactive. The outcome in test [16] was inactive.
For the compound `ClC(Cl)(Cl)Cl`, the Potency result in test [1] and in test [4] was “inactive” throughout. For the same compound, the compound was called inactive in test [2], in [5], in test [6], in test [7], in [8] and in [10]. Moreover, the call in test [11], in test [12], in [13], in test [14], in test [15] and in test [16] was inactive.
Turning to `CC(C)C(C)(N)C#N` (stereo unspecified), the Potency entry in test [1], in test [3], in test [19], in test [17] and in test [18] was “inactive” in each case. The outcome in test [2], in test [5], in test [7], in [8], in test [9] and in [10] was inactive. The compound was classed as inactive in [11], in test [12], in [13], in test [14], in test [15] and in test [16].
In the case of `O=C1C2CC=CCC2C(=O)N1SC(Cl)(Cl)Cl` (stereo unspecified), the Potency is 5.96 µM (active) in [1]; 29.8 µM (active) and inactive and 60.1 µM (active) in test [19]; 8.41 µM (active) and 43.1 µM (active) and 8.49 µM (active) in test [4]. Besides, the call in test [2], in test [6], in test [7], in test [8], in [9] and in test [10] was inactive. The compound was called inactive in [11], in test [12], in test [13], in test [14], in test [15] and in test [16].
Turning to `CC[C@@H](CO)NC(=O)[C@@H]1C=C2c3cccc4c3c(cn4C)C[C@H]2N(C)C1`, the compound was classed as inactive in [2], in [5], in [6], in [8], in [9] and in test [10]. The outcome in test [11], in test [12], in [13], in test [14], in test [15] and in test [16] was inactive. Also, the Potency result in test [20], in test [3] and in [19] was “inactive” each time.
`Cc1ccc2cc(C)ccc2c1`: the call in test [2], in test [5], in test [6], in test [7], in [8] and in [9] was inactive. The compound was classed as inactive in test [10], in [11], in test [12], in test [13], in test [14] and in test [15]. In addition, in test [16], the outcome was inactive. For the same compound, the Potency result in test [20], in test [3], in test [19], in test [17] and in test [18] was “inactive” throughout.
With `CCN[C@@H](C)Cc1cccc(C(F)(F)F)c1`, the call in [2], in test [5], in [7], in [8], in test [10] and in test [11] was inactive. In addition, the compound was called inactive in test [12], in test [13], in test [14], in [15] and in test [16]. The Potency result in test [20], in test [3], in test [19], in [4] and in test [17] was “inactive” in each case.
In the case of `COP(=O)(OC)O/C(C)=C/C(=O)N(C)C`, the Potency entry in test [1] and in test [3] was “inactive” each time. In addition, the result in test [2], in [5], in test [7], in test [8], in test [9] and in [10] was inactive. The result in test [11], in [12], in test [13], in test [15] and in test [16] was inactive.
In the case of `O=P(O)(O)c1ccccc1`, the call in [2], in test [5], in [6], in test [7], in test [8] and in test [9] was inactive. For the same compound, the outcome in [10], in test [11], in test [12], in test [13], in test [15] and in test [16] was inactive. Further, the Potency entry in test [20], in test [3], in test [19] and in [4] was “inactive” each time.
